Sampled rows, rich in hits. Any-hit rate of the full collection: about 7.1%.
SW480 rereplic – inducers of DNA re-replication in SW480 colon cancer cells. SW480 DNA re-replication, Hoechst DNA content imaging, 48 h. Potency, µM (series often up to 46.1 µM), without a hit: at the top dose re-replication activation, hits mostly activators. 1.8% of 340,000 active; also: potency is read from the fitted curve at half-maximal effect; % of control where 0% means no effect; nearly all actives have a fitted effect of over 55% in size
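Hoechst fluorescence of nuclei (405 nm excitation, 500-530 nm emission) measured by plate-scanning imager after 48 hr compound exposure at 37 C; re-replication scored as increased number of nuclei with elevated intensity.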
MCF10A rereplic – inducers of DNA re-replication in MCF 10A breast cells. Potency, µM (highest dose often 46.1 µM), for the others: at the top dose activity, positive = re-replication, usual class: activators. 2.9% of 350,000 active. MCF 10A DNA re-replication, Hoechst nuclear intensity, 48 h; also: potency is read from the fitted curve at half-maximal effect; % of control where 0% means no effect; nearly all actives have a fitted effect of over 50% in size
PINK1 expr mod – changes PINK1 expression. AID 624263. Potency, µM (series often up to 76.6 µM), inactives show top-dose activation (PINK1 increase), hits mostly activators. PINK1 immunofluorescence, high-content cytometry, 24 h. 0.2% of 410,000 active; active = well fitted activation curve with a large enough effect; inconclusive = small, poorly fitted or top-dose-only effect; cell line not stated here; also: potency is read from the fitted curve at half-maximal effect; % of control where 0% means no effect; nearly all actives have a fitted effect of over 65% in size
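Readout is PINK1 immunofluorescence, quantified alongside mitochondrial, cell and nuclear markers by laser-scanning microplate cytometry. Cells from a stable line were exposed to compound titrations (5 concentrations) for 24 hours, with CCCP controls.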
ATXN2 expr inh – reduces ATXN2 reporter expression in HEK-293 cells | HEK-293 ATXN2-luciferase reporter, luminescence, 24 h | Potency, µM (doses to about 57 µM), for inactives: top-dose activity change, negative = inhibition, most hits filed as inhibitors | 0.72% of 360,000 active; also: potency is read from the fitted curve at half-maximal effect; % is scaled to controls: 0 for no effect and ±100 for the full control effect; nearly all actives have a fitted effect of over 55% in size
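ATXN2-luciferase reporter cells (luciferase flanked by upstream and downstream ATXN2 gene portions) were treated 24 h at 37 °C with compounds at up to 57 uM. SteadyGlo luminescence gave expression; GF-AFC fluorescence gave viability.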
ATXN viability – viability counter-screen for ATXN expression inhibitors; 0.49% of 400,000 active; Potency, µM (series often up to 56.7 µM), hits mostly cytotoxic; S2 cells (HEK-293 line with an ATXN2-luciferase reporter) viability, CellTiter-Fluor protease fluorescence, 24 h; also: potency is read from the fitted curve at half-maximal effect; nearly all actives have a fitted effect of over 40% in size
IL1B secr inh – blocks inflammasome-driven IL-1 beta release | activity change, % at 57.5 µM | THP-1 LPS/ATP IL-1B secretion, AlphaLISA, 16 h; hits give low values | 4.7% of 360,000 active; in the data active = activity change below about -50%; inconclusive = mostly about -30% to -49%; also: % is scaled to controls: 0 for no effect and ±100 for the full control effect
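THP-1 cells pretreated 1 hr with compounds (up to 57.5 uM final), then stimulated with LPS (250 ng/mL final) plus ATP (1.25 mM final); secreted IL-1B measured by AlphaLISA after 16 hr, decreased signal indicating inhibition.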
Starred values were filed as active, the others as inactive; i = inactive; ? = inconclusive; · = not tested or not shown; [ ] = another dose, or the depositor's remark. Unless noted, calls follow the shape of the dose curve; as a rule, active = well fitted curve in the direction sought with a large enough effect; inconclusive = small, poorly fitted or top-dose-only effect, or another doubt; inactive = no such curve, though single readings can be large; an effect the other way counts as inactive or inconclusive.

SMILES	SW480 rereplic	MCF10A rereplic	PINK1 expr mod	ATXN2 expr inh	ATXN viability	IL1B secr inh
COc1ccc(CNC(=O)c2nc(Cn3nc(C)c(Br)c3C)no2)cc1OC	·	·	-2.8%	-9.7%	i	·
CC(=O)n1c2ccccc2c2ccccc21	-10.4%	?	1.6%[38.3 µM]	-3.8%	i	3.8
NC(=O)c1nsc(C(=O)N(c2cccc(F)c2)C(C(=O)NCc2ccccc2)c2ccc(O)cc2)c1N (stereo unspecified)	11.6%	?	-0.8%	13.4%	·	-50.7*
Cc1ccc(S(=O)(=O)/N=C(\CCl)N2CCOCC2)cc1	?	?	21.6%	-30.0%	i	-51.5*
CCCCn1c(=O)[nH]c(=O)c2c1nc(CN1C(=O)c3ccccc3S1(=O)=O)n2CCC	-0.3%	4.3%	0.7%	4.6%	i	-3.3
COCCn1c(C)cc(C2=NNC(=Nc3ccccc3)SC2)c1C	3.1%[9.22 µM]	9.9%	5.3%	58.8%	i	4.3
O=C(c1cc([N+](=O)[O-])ccc1Cl)N1CCN(c2ccc([N+](=O)[O-])cc2)CC1	-11.8%	?	0.6%	-10.9%	i	3.1
Cc1cc(NC(=O)COC(=O)CCS(=O)(=O)c2cc(Cl)ccc2Cl)no1	2.9%	20.6µM*	1.1%	1.6%	i	-20.3
O=C(Nc1cccc(F)c1)[C@H](CSCc1ccccc1)N1Cc2ccccc2C1=O	·	·	4.2%	-8.2%	i	·
COCCCNC(=O)CSc1nc2ccccc2c(=O)n1CCc1ccc(S(N)(=O)=O)cc1	-11.3%	3.4%	1.0%	-3.0%	i	-18.5
CS(=O)(=O)Nc1ccccc1C(=O)Nc1cc(Cl)cc(Cl)c1	-4.1%	-2.9%	?	22.4µM*	?	-55.5*
COc1cc([N+](=O)[O-])ccc1NC(=O)NCC1CCN(Cc2ccc(Cl)cc2)CC1	?	9.4%	0.2%	-19.2%	i	-79.4*
Cc1cc(C)n(CC(=O)N/N=C/c2cc(Br)cc([N+](=O)[O-])c2O)n1	3.6%	?	2.8%	·	i	34.1
O=C(CN1CCNC(=O)C1)NCCc1ccc(Cl)cc1Cl	-2.2%	-35.1%	3.2%	5.6%	i	17.1
Cc1ccc(C(=O)N/N=C\c2ccccc2[N+](=O)[O-])cn1	0.3%	-3.0%	1.7%	24.6%	i	3.0
Cc1ccc(C(=O)N/C(=C\c2ccc(-c3ccc(Br)cc3)o2)C(=O)NCCCN(C)C)cc1	7.31µM*	?	-1.2%	10µM*	31.6µM*	-77.2*
Cn1nnnc1Sc1ncnc2scc(-c3cccc(S(C)(=O)=O)c3)c12	10.4%	4.61µM*	6.9%	8.91µM*	?	·
Cc1ccc(/C=C2\SC(=S)N(CCCC(=O)NC3CCCC3)C2=O)cc1	-5.5%	-1.9%	-0.4%	12.6µM*	i	i
COc1ccc(N2CCN(C(c3ccccc3)c3nnnn3C(C)C)CC2)cc1 (stereo unspecified)	·	·	0.6%	·	·	·
Cc1ccc(S(=O)(=O)Nc2ccc(C(OC(=O)c3ccccc3[N+](=O)[O-])(C(F)(F)F)C(F)(F)F)cc2)cc1	?	?	?	-3.1%	i	-88.1*
COc1ccc(OCCn2cc(/C=N/NC(=O)c3ccncc3)c3ccccc32)cc1	2.1%	21.2%	-0.1%	-10.7%	i	0.0
CCCCCCCCN1C(=O)[C@H](CC(=O)N2CCOCC2)C[C@@]2(C(=O)OCC)CCCC=C12	·	·	1.0%	?	?	-25.1
O=C(CN1C(=O)S/C(=C\C=C\c2ccccc2)C1=O)Nc1ccc(O)cc1	1.4%	2.1%	2.6%	47.0%	i	-53.8*
COc1ccc(C2NC(=S)N3C(c4ccc(OC)c(OC)c4)NC(=S)N23)cc1OC (stereo unspecified)	·	·	·	·	i	·
COc1ccccc1N=c1oc2cc(O)ccc2cc1C(N)=O	11.2µM*	18.4µM*	-0.3%	-4.8%	·	?
SMILES	SW480 rereplic	MCF10A rereplic	PINK1 expr mod	ATXN2 expr inh	ATXN viability	IL1B secr inh
OCCNCc1ccc(OCc2ccc(Cl)cc2Cl)cc1	4.11µM*	?	0.0%	?	?	-97.8*
CC1C2=C(CC(C)(C)CC2=O)NC2=C1C(=O)CC(C)(C)C2	-105.8%	5.8µM*	2.4%	-2.7%	·	-5.2
CCOc1ccc(NC(=O)C(CC)n2c(=O)c(-c3ccccc3NC(C)=O)nc3ccccc32)cc1 (stereo unspecified)	·	·	9.6%	-38.5%	?	·
COC(=O)C1=C(C)N(Cc2ccco2)C(=O)/C1=C\c1ccc([N+](=O)[O-])cc1	?	?	2.1%	12.4%[11.3 µM]	?	-102.1*
COc1ccc(S(=O)(=O)N2c3ccccc3OCC2C(C)(C)C)cc1 (stereo unspecified)	1.3%	-3.6%	0.2%	1.8%	i	14.8
CC1CC(C)CN(CCOc2cccc(Cl)c2Cl)C1 (stereo unspecified)	2.1%	12.2%	9.7%	-24.9%	i	-68.4*
O=C1C=CC(=O)N1Cc1ccccc1	?	?	0.1%	?	?	-73.0*
COc1cc2nc(NC(=O)c3ccc(S(=O)(=O)N4CCOCC4)cc3)sc2cc1OC	·	·	-2.3%	-7.8%	i	·
CCOC(=O)c1ccc(NC(=S)N2CCN(C)CC2)cc1	1.1%	?	-1.3%	13.1%	i	9.2
CC1C/C(=C/c2cccn2C)C(=O)/C(=C/c2cccn2C)C1 (stereo unspecified)	?	4.61µM*	26.1%	-12.8%	i	-16.5
O=[N+]([O-])c1ccc2c(c1)-c1ccccc1C2=NO	-0.2%	20.6%	-4.6%	7.5%	?	-74.7*
CC(=O)N[C@@H]1C(O[C@H]2O[C@H](C(=O)O)C(O)[C@H](O)[C@H]2O)[C@H](O)[C@@H](CO)O[C@H]1O[C@@H]1C(C(=O)O)O[C@@H](O[C@H]2[C@H](O)[C@@H](CO)OC(O)[C@@H]2NC(C)=O)[C@H](O)[C@H]1O (stereo partly specified)	1.8%	-0.5%	·	·	·	·
COCCCNC(=O)c1c(N)n(-c2ccccc2)c2nc3ccccc3nc12	20.6µM*	23.1µM*	3.4%	-16.5%	·	?
O=C(O)CCCN1C(=O)/C(=C\c2ccccc2OCc2ccccc2)SC1=S	-3.5%	?	3.7%	-7.7%	i	0.6
CC(=O)/C=C\c1ccccc1OC(=O)c1cc2ccccc2oc1=O	-18.7%	4.0%	-1.3%	10.6%	i	-22.5
Cc1ccc(-c2nc3ccccc3o2)cc1NC(=O)C(C)Oc1ccccc1 (stereo unspecified)	·	·	-0.6%	·	·	·
O=[N+]([O-])c1ccc(N2CCN(C(=S)NC3CCCCC3)CC2)cc1	12.9%	-0.4%	-2.7%	-23.0%	i	-78.4*
COc1ccccc1C(=O)N(Cc1cc2cccc(C)c2nc1N1CCC(O)CC1)C1CC1	·	·	0.2%	·	i	·
COc1cc(-c2nc3cnccn3c2Nc2ccc(C(C)C)cc2)ccc1O	0.5%	1.3%	2.9%	?	?	-81.2*
